Data reported in PubChem BioAssay (NCATS).
Results filed as inconclusive are left out. Where a call stands in place of a potency, no number is given. Active and inactive are the calls of the source. Unless noted, calls follow the shape of the dose curve; as a rule, active = well fitted curve in the direction sought with a large enough effect in the repeat runs; inconclusive = weak or mixed curves; inactive = no such curve, though single readings can be large; an effect the other way counts as inactive or inconclusive.

Key:
[1] = biological target: Calcium and integrin-binding protein 1 (Homo sapiens) (UniProt Q99828); assay: Primary qHTS for Identification of Calcium Integrin Binding Protein 1 (CIB1) Competitor (AID 1508620; active = well fitted curve in the direction sought with a large enough effect; an effect the other way counts as inactive or inconclusive;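 also: GST tagged CIB1 binding a fluorescein labelled alphaIIb integrin peptide tracer; top concentration of the series differs between compounds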)
Calcium and integrin-binding protein 1 (Homo sapiens), sequence (Q99828 whole entry, looked up): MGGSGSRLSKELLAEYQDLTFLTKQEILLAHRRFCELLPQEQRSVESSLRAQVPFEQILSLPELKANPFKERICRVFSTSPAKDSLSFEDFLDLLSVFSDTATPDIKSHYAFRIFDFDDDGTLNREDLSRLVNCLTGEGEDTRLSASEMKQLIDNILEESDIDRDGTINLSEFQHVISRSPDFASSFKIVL
Method in brief: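 CIB1-GST (1 uM final) and compound incubated 15 min at room temperature before adding FITC-alphaIIb peptide tracer (100 nM final). Competition for binding read by fluorescence polarization (ex 480, em 540) after another 15 min at room temperature.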

[2] = biological target: Cytochrome P450 2D6 (Homo sapiens) (UniProt P10635); assay: Cytochrome P450 family 2 subfamily D member 6 (CYP2D6) small molecule antagonists: luciferase biochemical (cell-free) qHTS assay (AID 1645840); also: nearly all actives have a fitted effect of over 55% in size; also: potency is read from the fitted curve at half-maximal effect
Cytochrome P450 2D6 (Homo sapiens), sequence (P10635 whole entry, looked up): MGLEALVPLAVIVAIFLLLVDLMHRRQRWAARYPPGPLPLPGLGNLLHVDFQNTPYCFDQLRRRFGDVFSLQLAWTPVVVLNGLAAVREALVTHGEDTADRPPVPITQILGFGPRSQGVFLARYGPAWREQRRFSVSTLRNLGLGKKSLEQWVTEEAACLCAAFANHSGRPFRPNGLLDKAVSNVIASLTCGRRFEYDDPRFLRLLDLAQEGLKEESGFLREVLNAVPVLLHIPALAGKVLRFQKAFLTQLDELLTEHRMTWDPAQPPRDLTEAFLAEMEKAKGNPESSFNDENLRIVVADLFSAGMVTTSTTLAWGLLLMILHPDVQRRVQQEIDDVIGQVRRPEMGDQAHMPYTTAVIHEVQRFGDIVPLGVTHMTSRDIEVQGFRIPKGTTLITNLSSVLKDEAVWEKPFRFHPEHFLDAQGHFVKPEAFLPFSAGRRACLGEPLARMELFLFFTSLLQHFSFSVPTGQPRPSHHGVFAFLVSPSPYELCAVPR
Method in brief: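 P450-Glo luminescent screen: recombinant CYP2D6 enzyme–proluciferin substrate mix preincubated with compound 10 min at room temperature, then NADPH regeneration added for 1 h at room temperature. Detection reagent added for 20 min; luciferin light read as relative luminescence units.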

Compound	Potency [1]	Potency [2]
CC(C)(C)Sc1c(CC(C)(C)C(=O)O)n(Cc2ccc(Cl)cc2)c2ccc(OCc3ccc4ccccc4n3)cc12	inactive	inactive
CNc1cc2[nH]c(=O)n(-c3ccc(NC(=O)NS(=O)(=O)c4ccc(Cl)s4)cc3)c(=O)c2cc1F	inactive	inactive
Cc1nc(NC(=O)N2CCC[C@H]2C(N)=O)sc1-c1ccnc(C(C)(C)C(F)(F)F)c1	inactive	inactive
Cc1cnn(-c2ccccc2)c1NC(=O)COCc1ccccc1	inactive	inactive
NC(N)=NC(=O)c1cnn(-c2cccc3ncccc23)c1C1CC1	inactive	inactive
CCNC1(C(N)=O)CCN(c2ncnc3c2nc(-c2ccccc2Cl)n3-c2ccc(Cl)cc2)CC1	inactive	16.9 µM (active)
C#Cc1cccc(Nc2nc3cc(C(=O)O)ccc3c3cncnc23)c1	inactive	inactive
COCC(=O)NC/C=C/c1ccc2ncnc(Nc3ccc(Oc4ccc(C)nc4)c(C)c3)c2c1	inactive	10.7 µM (active)
Clc1ccc(Cn2c(Cc3ccccc3)nc3ccccc32)cc1	inactive	10.7 µM (active)
O=C(NCCCNc1nc(Nc2cccc(CN3CCOCC3)c2)ncc1C1CC1)C1CCC1	inactive	6.01 µM (active)
O=c1[nH]c2ccc(C#CCN3CCC(Cc4ccccc4)CC3)cc2[nH]1	inactive	0.338 µM (active)
COc1cc(N2CCC(N)CC2)ccc1Nc1ncc(Cl)c(-c2c[nH]c3ccccc23)n1	inactive	21.3 µM (active)
O=C(NCCN1CCN(c2cccc3c2OCCO3)CC1)c1ccc(F)cc1	inactive	12 µM (active)
